From PubChem BioAssay
This is a sample that favours compounds with a hit; in the whole collection about 20% have one here.
Pf growth 96h – inhibits malaria parasite growth, 96 h; P. falciparum luciferase reporter growth, 96 h; Potency, µM (series often up to 28.7 µM), for inactives: at the top dose activity change, negative = inhibition, most hits filed as inhibitors; actives 6.9% (n = 320,000); AID 504834; note: potency is the fitted concentration of half-maximal effect; % is set by controls: 0 for no effect and ±100 for the full control effect
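Parasite growth measured via integrated firefly luciferase reporter in P. falciparum. Infected erythrocytes at 2% hematocrit, 0.05% parasitemia final were treated 96 hours at 37 C under 5% CO2, and luminescence was read.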
Shiga inhibitor – Shiga toxin inhibition. Vero cells, Shiga toxin protein synthesis inhibition reporter. inhibition, % at 38.7 µM. actives 9.2% (n = 290,000). AID 2315; in the data active = inhibition mostly above about 28%, no sharp cut-off; inactive = mostly below about 43%; note: 0% is about no effect
Cycloheximide cs – affects cycloheximide protein synthesis inhibition readout, counter-screen. cell reporter, cycloheximide protein synthesis inhibition counterscreen. max response, %. actives 12% (n = 300,000). AID 2314; in the data active = max response mostly above about 13%, no sharp cut-off; inactive = mostly below about 14%; note: read at 38.3 µM for the half of the compounds with a filed dose; 0% is about no effect
Pf growth 48h – inhibits P. falciparum growth in the first generation, 48 h; AID 504832; P. falciparum luciferase growth in erythrocytes, 48 h; Potency, µM (series often up to 28.7 µM), for inactives: at the highest dose activity change, negative = inhibition, hits mostly inhibitors; actives 5.9% (n = 310,000); note: potency is the fitted concentration of half-maximal effect; % is set by controls: 0 for no effect and ±100 for the full control effect
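Luciferase-expressing P. falciparum in infected erythrocytes (2% hematocrit, 0.1% parasitemia final) in RPMI 1640/0.5% Albumax were exposed to compound for 48 hours at 37 C, 5% CO2; growth read as luminescence.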
HCMV antiviral – human cytomegalovirus inhibition; HFF cells, HCMV-luciferase reporter, 72 h; active compounds read low; activity change, negative = inhibition, % at 57.5 µM; AID 1259415; actives 4.5% (n = 410,000); in the data active = activity change below about -60%; inconclusive = no clear call, values can overlap the other calls; inactive = above about -39%; note: % is set by controls: 0 for no effect and ±100 for the full control effect
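Human foreskin fibroblasts infected with luciferase-reporter HCMV at MOI 1 PFU/cell, compounds at two doses. Luciferase measured 72 h post infection; normalized to buffer-only basal and Salinomycin (10uM) controls.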
* hit, by the source's call. Unless noted, calls come from the whole dose curve; as a rule, active = well fitted inhibition curve with a large enough effect; inconclusive = small, poorly fitted or top-dose-only effect, or another doubt; inactive = no such curve, though single readings can be large or run the other way.

`COC(=O)c1sc(=S)n(-c2cc(F)ccc2F)c1N` gave Pf growth 96h inconclusive, Shiga inhibitor -7, Cycloheximide cs -3, Pf growth 48h 14% and HCMV antiviral -106*.
Screening O=[N+]([O-])c1ccc(/C=N/NC2=NS(=O)(=O)c3ccccc32)cc1 returned Pf growth 96h -7%, Shiga inhibitor -7, Cycloheximide cs 2, Pf growth 48h 32% and HCMV antiviral -18.
For CCCCn1c(SCC(N)=O)nc2c(sc3ccccc32)c1=O the results were Pf growth 96h -12%, Shiga inhibitor 35, Cycloheximide cs 0 and HCMV antiviral -38.
COc1ccc2c(c1)[nH]c1c(=O)n(/N=C/c3ccc(OC)c(CN4CCCCC4)c3)cnc12 was read as Pf growth 96h inconclusive, Shiga inhibitor -9, Cycloheximide cs -1, Pf growth 48h inconclusive and HCMV antiviral -31.
Screening O=C(NN=Cc1ccccc1)NN=Cc1ccccc1 returned HCMV antiviral 43.
Screening CCOC(=O)c1sc(NC(=O)CSCc2c(C)noc2C)nc1C returned Pf growth 96h inconclusive, Pf growth 48h 10µM* and HCMV antiviral -26.
CCN(Cc1ccccc1)C(=O)c1cc2c(OC)c(OC)c(OC)cc2[nH]1 was read as Pf growth 96h 8.3µM*, Shiga inhibitor -3, Cycloheximide cs 2 and HCMV antiviral 93.
Cc1ccc(S(=O)(=O)c2cnc(-c3ccccc3)nc2Oc2ccccc2)cc1 was read as Pf growth 96h 10%, Shiga inhibitor 11, Cycloheximide cs -4 and Pf growth 48h 4%.
Screening Cc1ccc(S(=O)(=O)Nc2cc(C(=O)Nc3cc(C)cc(C)c3)ccc2Cl)cc1 returned Pf growth 96h 12%, Shiga inhibitor -11, Cycloheximide cs 3, Pf growth 48h 10% and HCMV antiviral 60.
Screening CN(C)c1ccc(/C=N/NC(=O)C(=O)N2CCCCCC2)cc1 returned Pf growth 96h inconclusive, Shiga inhibitor 47, Cycloheximide cs 26*, Pf growth 48h 0% and HCMV antiviral 0.
For CC1(C)CC(NC(=O)c2cc(S(=O)(=O)N3CCOCC3)c(Cl)cc2Cl)CC(C)(C)N1 the results were Pf growth 96h inconclusive, Pf growth 48h -8% and HCMV antiviral -28.
Screening CS(=O)(=O)N(CC(=O)N1CCc2ccccc2C1)Cc1ccccc1 returned Pf growth 96h 52%, Shiga inhibitor -12, Cycloheximide cs -4 and HCMV antiviral -2.
For Cc1ccc(NC(=O)CSc2ncccc2C(=O)Oc2cccc([N+](=O)[O-])c2)cc1Cl the results were Pf growth 96h inconclusive, Shiga inhibitor 75*, Cycloheximide cs 11, Pf growth 48h 71% and HCMV antiviral 21.
For CC(=O)c1c(C)nn(-c2ccccc2)c1C the results were Pf growth 96h 8%, Shiga inhibitor -3, Cycloheximide cs -1, Pf growth 48h 0% and HCMV antiviral -20.
`CCc1ccc(Oc2c(C(F)(F)F)oc3c(CN4CCN(C)CC4)c(O)ccc3c2=O)cc1` gave HCMV antiviral -27.
CCC[C@H](NC(=O)[C@H](CC(C)C)N(C)C(=O)CNC(=O)[C@@H](NC(=O)[C@H](Cc1ccccc1)NC(=O)[C@H](CCCCN)NC(=O)[C@@H](N)CC(=O)O)C(C)C)C(N)=O was read as Shiga inhibitor -12 and Cycloheximide cs -1.
For O=C(Nc1ccccc1F)c1ccc(O)c2ncccc12 the results were Pf growth 96h 1.5µM* and Pf growth 48h 4.1µM*.
`CN(CC12CC3CC(CC(C3)C1)C2)C(=O)c1ccco1` gave HCMV antiviral -1.
For O=C(CN1C(=O)COc2ccc(S(=O)(=O)N3CCOCC3)cc21)N1CCN(c2ccccc2F)CC1 the results were HCMV antiviral 4.
COCCCN=C1NN=C(c2cc(C)n(-c3ccccc3)c2C)CS1 was read as Pf growth 96h 8.3µM*, Shiga inhibitor 62*, Cycloheximide cs 34*, Pf growth 48h 10µM* and HCMV antiviral -36.
`CCNC(=S)NN=C1c2ccccc2-c2ccccc21` gave Pf growth 96h 4.7µM*, Shiga inhibitor 4, Cycloheximide cs 2, Pf growth 48h -19% and HCMV antiviral 73.
For CN(C)C(=O)c1cc(C(=O)c2ccc(F)cc2F)c[nH]1 the results were Pf growth 96h 88%, Shiga inhibitor 102*, Cycloheximide cs 16*, Pf growth 48h 43% and HCMV antiviral 9.
`Cc1c(C(=O)N2CCc3ccccc3C2)oc2ccc(S(=O)(=O)N3CC(C)CC(C)C3)cc12` (stereo unspecified) gave Pf growth 96h 0%, Shiga inhibitor -5, Cycloheximide cs -1, Pf growth 48h inconclusive and HCMV antiviral inconclusive.
Screening Cc1cc(Cn2ccnc2)c(C)c([N+](=O)[O-])c1Cn1ccnc1 returned Pf growth 96h inconclusive, Shiga inhibitor -3, Cycloheximide cs -2, Pf growth 48h 10µM* and HCMV antiviral -20.
For COc1cc(Cl)ccc1OCc1cc(C(=O)N2C[C@]3(C)C[C@H]2CC(C)(C)C3)no1 the results were Pf growth 96h 29%, Shiga inhibitor 111*, Cycloheximide cs 72*, Pf growth 48h inconclusive and HCMV antiviral 54.
For C=CCNC(=S)N/N=C(\C)c1ccccn1 the results were Pf growth 96h 0.0029µM*, Shiga inhibitor 54, Cycloheximide cs 17 and HCMV antiviral -103*.
Cc1cc(C)c2cc(C#N)c(SCC(=O)Nc3cc(C)on3)nc2c1 was read as Pf growth 96h -18%, Shiga inhibitor -5, Cycloheximide cs -7, Pf growth 48h 14% and HCMV antiviral -61*.
`COc1cc(OC)cc(-c2nc(-c3ccc(Br)cc3)no2)c1` gave Pf growth 96h inconclusive, Shiga inhibitor 7, Cycloheximide cs 7, Pf growth 48h 21% and HCMV antiviral 68.
Screening CCN(CC)CCC(c1ccc2c(c1)OCO2)c1c(O)cc(OC)cc1OC (stereo unspecified) returned Pf growth 96h 2.9µM*, Shiga inhibitor 14, Cycloheximide cs 1, Pf growth 48h 1.5µM* and HCMV antiviral 1.
Screening O=C(CC1C(=O)N(Cc2ccccc2)C(=S)N1CCN1CCOCC1)Nc1ccc(F)cc1 (stereo unspecified) returned Pf growth 96h -8%, Shiga inhibitor -9, Cycloheximide cs 8, Pf growth 48h 1.9µM* and HCMV antiviral -69*.
Cc1cccc(OCC(=O)Nc2ccc(NC(=O)c3ccccc3)cc2)c1 was read as Pf growth 96h inconclusive, Shiga inhibitor -8, Cycloheximide cs -1, Pf growth 48h -2% and HCMV antiviral -1.
`O=C1CCC([N+](=O)[O-])C(c2ccccc2Cl)N1` (stereo unspecified) gave Pf growth 96h -10%, Shiga inhibitor -16, Cycloheximide cs -6 and HCMV antiviral 3.
Cc1ccc(C(=O)Nc2ccc(C(F)(F)F)n(C)c2=O)cc1 was read as Pf growth 96h 154%, Shiga inhibitor 87*, Cycloheximide cs 45*, Pf growth 48h 264% and HCMV antiviral 78.
